Measurements: PubChem BioAssay
Active and inactive are the calls of the source. Unless noted, no rule for the calls is given here.

Columns and labels:
[1] = compounds binding Alexa647 anti-His antibody – biochemical, small-molecule microarray, 635 nm fluorescence, artefact control for SMM control protein annotation, primary screen (AID 1128); settings: higher = more signal;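 also: score merges feature fluorescence with signal-to-noise for each printed compound spot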
[2] = tested on: Human papillomavirus type 1a E7 protein (residues 1-88); assay: HPV1a E7 small-molecule binders, primary screen, biochemical, small-molecule microarray, residues 1-88, 635 nm (AID 1129); settings: small-molecule microarray binding, fluorescence 635 nm; higher = more signal
[3] = target: Focal adhesion kinase 1 (Homo sapiens) (UniProt Q05397); assay: PTK2 protein binding on printed compound slides – biochemical, small-molecule microarray, 635/667 nm fluorescence, BSA, DTT, primary screen (AID 1130); settings: 635 nm fluorescence, higher = more signal;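 also: composite of spot emission at 667 nm and signal to noise over triplicate slides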
Sequence of Focal adhesion kinase 1 (Homo sapiens) (Q05397 whole entry, looked up): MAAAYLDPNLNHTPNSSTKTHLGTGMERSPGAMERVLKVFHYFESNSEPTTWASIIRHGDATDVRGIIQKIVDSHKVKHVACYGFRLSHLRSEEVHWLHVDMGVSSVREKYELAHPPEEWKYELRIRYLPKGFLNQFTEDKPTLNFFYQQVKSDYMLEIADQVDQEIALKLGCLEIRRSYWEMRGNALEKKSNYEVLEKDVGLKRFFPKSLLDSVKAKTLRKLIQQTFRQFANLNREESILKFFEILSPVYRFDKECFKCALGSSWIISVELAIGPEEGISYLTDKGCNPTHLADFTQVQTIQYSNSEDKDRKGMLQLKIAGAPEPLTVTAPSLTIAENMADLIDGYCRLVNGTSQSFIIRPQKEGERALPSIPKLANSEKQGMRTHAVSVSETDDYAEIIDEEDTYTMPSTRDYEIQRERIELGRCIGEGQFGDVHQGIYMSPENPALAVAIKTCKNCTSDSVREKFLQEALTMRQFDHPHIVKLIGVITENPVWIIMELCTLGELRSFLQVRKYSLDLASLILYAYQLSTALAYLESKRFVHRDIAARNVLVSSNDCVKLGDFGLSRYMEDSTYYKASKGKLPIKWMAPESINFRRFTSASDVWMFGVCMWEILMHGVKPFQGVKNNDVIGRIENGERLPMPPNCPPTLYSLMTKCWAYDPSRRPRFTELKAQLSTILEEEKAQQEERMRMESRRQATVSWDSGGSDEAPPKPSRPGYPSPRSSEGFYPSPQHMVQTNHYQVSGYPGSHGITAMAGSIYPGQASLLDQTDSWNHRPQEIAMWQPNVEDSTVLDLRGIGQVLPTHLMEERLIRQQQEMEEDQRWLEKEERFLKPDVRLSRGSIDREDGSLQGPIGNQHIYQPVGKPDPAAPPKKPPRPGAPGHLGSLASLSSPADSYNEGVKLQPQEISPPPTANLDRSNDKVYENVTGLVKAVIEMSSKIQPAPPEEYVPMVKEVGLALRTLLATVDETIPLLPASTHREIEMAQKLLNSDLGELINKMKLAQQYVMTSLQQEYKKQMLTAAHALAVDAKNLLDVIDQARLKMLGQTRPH

[4] = tested on: Fibrinogen (Alexa647-labelled); assay: Alexa647-fibrinogen binding to printed small molecules – biochemical, small-molecule microarray, 635/667 nm fluorescence, artefact control for SMM control-protein annotation, profiling panel (AID 1131); settings: fibrinogen-A647 binding fluorescence, higher = more signal;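 also: z-score merges 667 nm fluorescence with per-spot signal-to-noise over triplicate slides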
[5] = target: Follistatin (Homo sapiens) (UniProt P19883); assay: FST protein binding to printed compounds – biochemical, small-molecule microarray, 635/667 nm fluorescence, primary screen (AID 1132); settings: 635 nm fluorescence, higher = more signal
Sequence of Follistatin (Homo sapiens) (P19883 whole entry, looked up): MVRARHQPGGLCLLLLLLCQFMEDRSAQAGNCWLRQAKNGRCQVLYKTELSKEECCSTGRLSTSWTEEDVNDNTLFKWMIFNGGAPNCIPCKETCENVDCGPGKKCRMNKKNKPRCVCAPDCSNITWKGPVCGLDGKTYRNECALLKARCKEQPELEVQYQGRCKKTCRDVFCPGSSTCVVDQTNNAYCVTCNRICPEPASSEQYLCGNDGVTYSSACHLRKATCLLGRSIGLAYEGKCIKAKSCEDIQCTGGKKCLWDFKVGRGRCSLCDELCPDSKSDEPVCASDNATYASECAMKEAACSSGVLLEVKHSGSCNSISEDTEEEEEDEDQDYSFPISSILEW

[6] = target: Fibroblast growth factor 2 (Homo sapiens) (UniProt P09038); assay: basic fibroblast growth factor binding to printed compounds – biochemical, small-molecule microarray, 635/667 nm fluorescence, primary screen (AID 1133); settings: FGF2, fluorescence 635/667, higher = more signal
Sequence of Fibroblast growth factor 2 (Homo sapiens) (P09038 whole entry, looked up): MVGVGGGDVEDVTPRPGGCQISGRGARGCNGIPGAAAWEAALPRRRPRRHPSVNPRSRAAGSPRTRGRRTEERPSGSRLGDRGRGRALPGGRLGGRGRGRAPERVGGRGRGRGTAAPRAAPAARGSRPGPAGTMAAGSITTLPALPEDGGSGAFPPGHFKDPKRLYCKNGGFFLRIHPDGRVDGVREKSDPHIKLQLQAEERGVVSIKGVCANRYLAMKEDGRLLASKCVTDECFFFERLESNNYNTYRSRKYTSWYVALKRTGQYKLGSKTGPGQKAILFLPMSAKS

[7] = JC-1 mitochondrial potential readout, lung cancer cells – cell-based, A549, JC-1 fluorescence, basal, 24 h, 100 nL, profiling panel (AID 1138); settings: higher = more signal;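 also: A549 lung adenocarcinoma cells under basal conditions with no added stimulus; test concentration not given here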
[8] = tested on: Lefty1; assay: Lefty1 protein binding to printed compounds – biochemical, small-molecule microarray, 635/667 nm fluorescence, primary screen (AID 1139); settings: fluorescence 635/667, higher = more signal
[9] = tested on: wheat germ agglutinin (Triticum aestivum), Alexa647-labelled; assay: Alexa647-WGA lectin binding to printed small molecules – biochemical, small-molecule microarray, 635/667 nm fluorescence, artefact control for SMM control-protein annotation, profiling panel (AID 1140); settings: WGA-A647 binding, 635 nm fluorescence, higher = more signal;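 also: score merges 667 nm feature emission with signal to noise over triplicate slides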
[10] = target: Luciferin 4-monooxygenase (Photinus pyralis) (UniProt P08659); assay: inhibition of purified Photinus pyralis luciferase – biochemical, luminescence, purified enzyme, 2006 set, primary screen (AID 1141); settings: purified firefly luciferase, SteadyGlo luminescence, 30 min; higher = more signal, called active from +8 up or from −8 down;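 also: cell-free assay with purified firefly luciferase at 100 ng per well in PBS; test concentration not given here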
Sequence of Luciferin 4-monooxygenase (Photinus pyralis) (P08659 whole entry, looked up): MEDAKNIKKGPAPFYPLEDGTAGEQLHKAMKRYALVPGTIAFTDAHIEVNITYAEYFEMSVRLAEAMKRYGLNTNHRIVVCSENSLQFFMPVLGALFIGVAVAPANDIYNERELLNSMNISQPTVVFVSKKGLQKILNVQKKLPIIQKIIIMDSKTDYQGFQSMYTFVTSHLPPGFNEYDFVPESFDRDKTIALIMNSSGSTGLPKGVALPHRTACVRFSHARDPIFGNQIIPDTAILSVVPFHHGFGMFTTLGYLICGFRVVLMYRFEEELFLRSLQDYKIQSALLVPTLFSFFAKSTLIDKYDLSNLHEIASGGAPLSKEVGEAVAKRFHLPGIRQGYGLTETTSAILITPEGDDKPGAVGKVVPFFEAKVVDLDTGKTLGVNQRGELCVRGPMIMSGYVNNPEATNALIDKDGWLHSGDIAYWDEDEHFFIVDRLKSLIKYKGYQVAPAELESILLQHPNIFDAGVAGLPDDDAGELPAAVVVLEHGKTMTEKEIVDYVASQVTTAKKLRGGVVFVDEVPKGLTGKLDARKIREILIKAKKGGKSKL

[11] = tested on: Wnt5a (protein binding on small-molecule microarray); assay: small molecules binding Wnt5a protein – biophysical, small-molecule microarray, 635/667 nm fluorescence, primary screen (AID 1142); settings: 635 nm fluorescence, higher = more signal;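 also: fluorescence read at 667 nm with signal to noise per printed feature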
[12] = ATP-based viability of Huh7 replicon cells – cell-based, CellTiter-Glo luminescence, basal, 48 h, cytotoxicity control for HCV replication inhibitor project, primary screen (AID 1143); settings: higher = more signal, called active from +8 up or from −8 down;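 also: Huh7 hepatoma cells carrying a hepatitis C replication reporter with no stimulus; test concentration not given here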
[13] = Pseudomonas biofilm growth suppression – PAO1 strain, BacTiter-Glo luminescence, LB-PBS, primary screen (AID 1144); settings: P. aeruginosa PAO1 biofilm, 12 h, higher = more signal
[14] = basal CRE-LacZ reporter activity in PC12 – cell-based, unstimulated, primary screen (AID 1145); settings: no forskolin, luminescence, 4.5 h, higher = more signal, called active from +8 up or from −8 down
[15] = forskolin-driven CRE-LacZ activity in PC12 – cell-based, CRE-LacZ reporter, forskolin-stimulated, primary screen (AID 1146); settings: luminescence, 4.5 h, higher = more signal, called active from +8 up or from −8 down;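 also: PC12 cells with 6xCRE LacZ reporter stimulated by forskolin 10 µM; beta-galactosidase reporter signal reflecting CREB driven transcription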
[16] = target: Streptavidin (Streptomyces avidinii) (UniProt P22629); assay: compounds binding control protein streptavidin – biophysical, small-molecule microarray, 635/667 nm fluorescence, artefact control for SMM compound annotation, primary screen (AID 1147); settings: higher = more signal;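 also: signal reflects streptavidin binding to arrayed compounds as a control protein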
Sequence of Streptavidin (Streptomyces avidinii) (P22629 whole entry, looked up): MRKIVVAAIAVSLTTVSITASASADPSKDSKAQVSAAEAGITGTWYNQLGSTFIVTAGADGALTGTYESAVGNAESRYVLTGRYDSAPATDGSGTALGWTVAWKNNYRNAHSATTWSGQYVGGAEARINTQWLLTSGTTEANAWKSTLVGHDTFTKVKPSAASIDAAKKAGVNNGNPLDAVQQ

[17] = probe aInhba binding on compound microarray – biochemical, small-molecule microarray, 635/667 nm fluorescence, primary screen (AID 1148); settings: higher = more signal;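 also: score merges 667nm spot fluorescence with signal-to-noise for antibody binding to printed compounds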
[18] = target: Torsin-1A (Homo sapiens) (UniProt O14656); assay: TOR1A wild-type binding on microarray – cell lysate, small-molecule microarray, lysate, 635/667 nm, primary screen (AID 1149); settings: COS7 hTOR1A-WT lysate, 635 nm fluorescence, higher = more signal
Sequence of Torsin-1A (Homo sapiens) (O14656 whole entry, looked up): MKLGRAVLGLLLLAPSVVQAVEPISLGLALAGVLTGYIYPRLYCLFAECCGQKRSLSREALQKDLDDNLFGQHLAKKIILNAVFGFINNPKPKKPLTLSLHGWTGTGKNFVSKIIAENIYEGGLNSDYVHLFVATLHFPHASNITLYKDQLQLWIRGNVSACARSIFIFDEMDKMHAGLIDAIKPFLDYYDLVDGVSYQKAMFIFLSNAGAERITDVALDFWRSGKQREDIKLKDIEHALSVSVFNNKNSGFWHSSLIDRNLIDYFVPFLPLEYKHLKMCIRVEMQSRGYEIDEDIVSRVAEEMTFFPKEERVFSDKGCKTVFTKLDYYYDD

[19] = target: Torsin-1A (Homo sapiens) (UniProt O14656); assay: torsin A mutant lysate binding on microarrays – cell lysate, small-molecule microarray, COS7 lysate, 635/667 nm fluorescence, primary screen (AID 1150); settings: COS7 hTOR1A mutant lysate, 635 nm fluorescence, higher = more signal;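 also: score pools 667 nm emission and signal to noise measuring lysate protein binding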
[20] = tested on: Sonic hedgehog protein (Shh); assay: Sonic hedgehog microarray binding compounds – biochemical, small-molecule microarray, 635/667 nm fluorescence, primary screen (AID 1151); settings: 635 nm fluorescence, higher = more signal;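 also: Shh protein binding to compounds spotted on small-molecule microarray slides; score combines spot fluorescence intensity with signal-to-noise across triplicate slides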

CC(C)CNC(=O)[C@@]1(c2ccc([N+](=O)[O-])cc2)CC(=O)N(CC23CC4CC(CC(C4)C2)C3)[C@@H]1c1ccc(CO)cc1I
composite z-score [1]: 1.33 | composite z-score [2]: 1.14 | composite z-score [3]: 0.775 | composite z-score [4]: 0.635 | composite z-score [5]: 1.39 | composite z-score [6]: 1.31 | z-score [7]: 1.12 | composite z-score [8]: 1.12 | composite z-score [9]: 0.352 | z-score [10]: -0.447 (inactive) | composite z-score [11]: 0.777 | z-score [12]: -4.95 (inactive) | z-score [13]: -0.266 (inactive) | z-score [14]: 0.145 (inactive) | z-score [15]: 1.07 (inactive) | composite z-score [16]: 0.574 | composite z-score [17]: 0.11 | composite z-score [18]: 0.283 | composite z-score [19]: 0.578 | composite z-score [20]: 2.02

COCC(=C=CC[C@H](O)c1ccc(OCCO)cc1)C[C@H](O)c1cc(Cl)cc(Cl)c1O
composite z-score [1]: 0.773 | composite z-score [2]: 0.907 | composite z-score [3]: -0.427 | composite z-score [4]: 0.799 | composite z-score [5]: 1.38 | composite z-score [6]: 1.4 | z-score [7]: 0.268 | composite z-score [8]: 1.47 | composite z-score [9]: 0.0552 | z-score [10]: -0.846 (inactive) | composite z-score [11]: 0.635 | z-score [12]: -7.94 (inactive) | z-score [13]: -0.984 (inactive) | z-score [14]: 11.1 (active) | z-score [15]: 0.96 (inactive) | composite z-score [16]: 0.169 | composite z-score [17]: 0.0849 | composite z-score [18]: 1.06 | composite z-score [19]: 0.3 | composite z-score [20]: 2.26

COc1cc(C(O)C2C=CC3C(=O)N(c4ccccc4)C(=O)C3N2Nc2ccc(C#N)cc2)cc(OC)c1OC (stereo not given)
composite z-score [1]: 2.58 | composite z-score [2]: 1.31 | composite z-score [3]: 1.04 | composite z-score [4]: 1.11 | composite z-score [5]: 1.02 | composite z-score [6]: 0.0977 | z-score [7]: 0.142 | composite z-score [8]: -0.0667 | composite z-score [9]: 1.51 | z-score [10]: 0.282 (inactive) | composite z-score [11]: 0.537 | z-score [12]: 0.616 (inactive) | z-score [13]: -0.201 (inactive) | z-score [14]: 0.426 (inactive) | z-score [15]: 0.238 (inactive) | composite z-score [16]: 1.66 | composite z-score [17]: 0.201 | composite z-score [18]: 0.249 | composite z-score [19]: 0.204 | composite z-score [20]: 0.117

CCOC(=O)C1=CC[C@@H](c2ccccc2Cl)N(S(=O)(=O)c2ccc(C)cc2)C1
composite z-score [1]: 1.15 | composite z-score [2]: 1.18 | composite z-score [3]: 1.29 | composite z-score [4]: 0.838 | composite z-score [5]: 0.37 | composite z-score [6]: 0.163 | z-score [7]: 2.73 | composite z-score [8]: -0.612 | composite z-score [9]: 0.91 | z-score [10]: 0.614 (inactive) | composite z-score [11]: 0.149 | z-score [12]: -5.35 (inactive) | z-score [13]: -0.602 (inactive) | z-score [14]: 0.173 (inactive) | z-score [15]: -0.0077 (inactive) | composite z-score [16]: 0.884 | composite z-score [17]: 0.0569 | composite z-score [18]: 0.623 | composite z-score [19]: 0.738 | composite z-score [20]: -0.53

Cc1ccc(S[C@]2(C(=O)NCc3ccccc3)CC(=O)N(Cc3ccccc3Cl)[C@@H]2c2ccc(CO)cc2I)cc1
composite z-score [1]: 2.92 | composite z-score [2]: -0.162 | composite z-score [3]: -0.0602 | composite z-score [4]: 0.999 | composite z-score [5]: 0.0508 | composite z-score [6]: -0.871 | z-score [7]: 0.00439 | composite z-score [8]: -0.366 | composite z-score [9]: 0.947 | z-score [10]: 0.831 (inactive) | composite z-score [11]: -0.657 | z-score [12]: -1.68 (inactive) | z-score [13]: -1.12 (inactive) | z-score [14]: -0.258 (inactive) | z-score [15]: 1.72 (inactive) | composite z-score [16]: -0.15 | composite z-score [17]: -0.0963 | composite z-score [18]: -2.03 | composite z-score [19]: -1.65 | composite z-score [20]: 0.262

O=C1C2C=CC(C(O)c3cccs3)N(Nc3ccccc3F)C2C(=O)N1c1ccccc1 (stereo not given)
composite z-score [1]: 1.29 | composite z-score [2]: 1.09 | composite z-score [3]: 0.961 | composite z-score [4]: 0.916 | composite z-score [5]: 0.414 | composite z-score [6]: -0.282 | z-score [7]: -0.265 | composite z-score [8]: -0.0918 | composite z-score [9]: 0.127 | z-score [10]: 1.71 (inactive) | composite z-score [11]: 0.13 | z-score [12]: -1.1 (inactive) | z-score [13]: -1.51 (inactive) | z-score [14]: -0.714 (inactive) | z-score [15]: -0.198 (inactive) | composite z-score [16]: 0.295 | composite z-score [17]: -0.159 | composite z-score [18]: 0.0473 | composite z-score [19]: 0.605 | composite z-score [20]: -0.573

COC(=O)c1c(CC[C@@H](CO)NC(=O)N[C@@H](Cc2ccccc2)Cn2cc(C3(O)CCCCC3)nn2)oc(C(C)=O)c1C(=O)OC
composite z-score [1]: 1.37 | composite z-score [2]: 0.868 | composite z-score [3]: 0.0673 | composite z-score [4]: 0.307 | composite z-score [5]: 0.691 | composite z-score [6]: 0.957 | z-score [7]: -0.941 | composite z-score [8]: 1.31 | composite z-score [9]: -0.267 | z-score [10]: 0.896 (inactive) | composite z-score [11]: 0.636 | z-score [12]: -5.52 (inactive) | z-score [13]: -1.73 (inactive) | z-score [14]: 0.512 (inactive) | z-score [15]: -1.36 (inactive) | composite z-score [16]: 1.16 | composite z-score [17]: -0.0178 | composite z-score [18]: 0.69 | composite z-score [19]: 0.405 | composite z-score [20]: 1.7

CC(C)CNC(=O)[C@@]1(c2ccc([N+](=O)[O-])cc2)CC(=O)N(CC23CC4CC(CC(C4)C2)C3)[C@@H]1c1ccc(CO)cc1
composite z-score [1]: 0.943 | composite z-score [2]: 0.662 | composite z-score [3]: 0.24 | composite z-score [4]: -0.0362 | composite z-score [5]: 0.946 | composite z-score [6]: 1.1 | z-score [7]: 2.5 | composite z-score [8]: 0.0651 | composite z-score [9]: 0.358 | z-score [10]: -1.61 (inactive) | composite z-score [11]: 0.239 | z-score [12]: -4.7 (inactive) | z-score [13]: 0.677 (inactive) | z-score [14]: -0.0888 (inactive) | z-score [15]: -1.32 (inactive) | composite z-score [16]: -0.256 | composite z-score [17]: -0.0442 | composite z-score [18]: 1.16 | composite z-score [19]: 0.395 | composite z-score [20]: 1.04

C=C(CCCC)/C(=C/C[C@H](OC(C)=O)c1ccc(CO)o1)c1cnc2ccccc2c1
composite z-score [1]: 0.867 | composite z-score [2]: 1.18 | composite z-score [3]: -0.0622 | composite z-score [4]: 0.713 | composite z-score [5]: 1.27 | composite z-score [6]: 1.18 | z-score [7]: -0.566 | composite z-score [8]: 1.29 | composite z-score [9]: 1.18 | z-score [10]: -1.88 (inactive) | composite z-score [11]: 0.465 | z-score [12]: 0.665 (inactive) | z-score [13]: -1.22 (inactive) | z-score [14]: 0.0563 (inactive) | z-score [15]: 1.65 (inactive) | composite z-score [16]: 1.25 | composite z-score [17]: 0.0278 | composite z-score [18]: 0.749 | composite z-score [19]: 1.08 | composite z-score [20]: 1.89

COC(=O)c1ccc(C(O)C2C=CC3C(=O)N(C)C(=O)C3N2NC(=O)OC(C)(C)C)o1 (stereo not given)
composite z-score [1]: 0.882 | composite z-score [2]: 1.06 | composite z-score [3]: 0.329 | composite z-score [4]: 0.63 | composite z-score [5]: 0.419 | composite z-score [6]: 0.624 | z-score [7]: -0.414 | composite z-score [8]: 0.0239 | composite z-score [9]: 0.436 | z-score [10]: -0.965 (inactive) | composite z-score [11]: 0.565 | z-score [12]: 0.534 (inactive) | z-score [13]: 0.212 (inactive) | z-score [14]: 1 (inactive) | z-score [15]: 0.323 (inactive) | composite z-score [16]: 0.367 | composite z-score [17]: -0.128 | composite z-score [18]: 0.649 | composite z-score [19]: 1.5 | composite z-score [20]: 0.112
